Rows were chosen to be rich in hits. Some 12% of all compounds tested hit in one or more screens of this group.
UCHL1 block: human UCHL1 deubiquitinase inhibition; AID 1645859; inhibition, % at 20 µM; purified UCHL1, Ub-rhodamine cleavage fluorescence; hit rate 0.2% among 47,000
USP17 block: inhibitors of human USP17 deubiquitinase; purified USP17, Ub-rhodamine cleavage fluorescence, 3 h; inhibition, % at 50 µM; hit rate 6.5% among 47,000
Target sequence (A8MUK1 whole entry, looked up): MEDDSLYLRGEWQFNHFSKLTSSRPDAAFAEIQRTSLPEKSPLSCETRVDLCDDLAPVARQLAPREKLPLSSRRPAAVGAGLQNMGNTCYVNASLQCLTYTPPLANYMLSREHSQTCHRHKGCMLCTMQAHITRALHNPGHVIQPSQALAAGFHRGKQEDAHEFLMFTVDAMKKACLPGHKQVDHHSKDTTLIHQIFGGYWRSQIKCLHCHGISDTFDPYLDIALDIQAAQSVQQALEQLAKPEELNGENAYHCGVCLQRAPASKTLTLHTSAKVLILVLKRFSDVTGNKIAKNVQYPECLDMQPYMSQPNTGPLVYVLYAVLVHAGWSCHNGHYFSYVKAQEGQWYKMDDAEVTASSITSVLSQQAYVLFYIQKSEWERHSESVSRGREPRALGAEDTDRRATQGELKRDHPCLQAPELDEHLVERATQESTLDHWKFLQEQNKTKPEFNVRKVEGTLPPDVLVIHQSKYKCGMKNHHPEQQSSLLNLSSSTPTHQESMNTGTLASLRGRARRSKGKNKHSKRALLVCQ
USP7 block: blocks human USP7 ubiquitin-rhodamine cleavage. purified USP7, Ub-rhodamine cleavage fluorescence. inhibition, % at 20 µM. hit rate 0.3% among 47,000. AID 1645854
USP10 inh: blocks human USP10 ubiquitin-rhodamine cleavage | Q14694 | purified USP10, Ub-rhodamine fluorescence, 60 min | inhibition, % at 20 µM | hit rate 1.1% among 47,000
USP30 block: human USP30 deubiquitinase inhibition. purified USP30, Ub-rhodamine cleavage fluorescence. inhibition, % at 25 µM. hit rate 5.3% among 47,000
USP8 block: blocks human USP8 ubiquitin-rhodamine cleavage; AID 1645853; P40818; hit rate 4.2% among 47,000; inhibition, % at 20 µM; purified USP8, Ub-rhodamine cleavage fluorescence, 30 min
Large screens that a line does not name were inactive. Rule as the data show it: active = inhibition above about 30%; inactive = the rest.

CCOC(=O)c1ccc(NC(=O)C[n+]2cc(-c3ccc(Cl)cc3)n3c2CCC3)cc1	USP30 block 51
Cc1ccc(CNC(=O)c2ccc3c(=O)nc4c(-c5ccccc5F)n[nH]n4c3c2)cc1	USP17 block 35
Cc1ccc(NC(=O)c2nnn(-c3cccc(F)c3)c2C)cc1	USP30 block 43
Cc1nc(-c2ccccn2)sc1C(=O)Nc1ccc(C#N)cc1	USP30 block 54
O=C(c1ccc2[nH]c3c(c2c1)CCCC3)N1CCCC(O)C1 (centres undefined)	none
COC1/C=C/OC2(C)Oc3c(C)c(O)c4c(c3C2=O)C(=O)C=C(NC(=O)/C(C)=C\C=C\C(C)C(O)C(C)C(O)C(C)C(OC(C)=O)C1C)C4=O (centres undefined)	USP17 block 64
CCOc1ccc(CNC(=O)C2CCCN(C(=O)c3[nH]c(C)cc3C)C2)cc1 (centres undefined)	none
O=C(CC(c1cccc(F)c1)n1cccc1)Nc1ccc(F)c(Cl)c1 (centres undefined)	USP17 block 46, USP30 block 36
COc1ccccc1N1CCN(C(=O)/C=C/c2ccc(OCc3ccc(Cl)cc3Cl)cc2)CC1	USP30 block 31
COc1ccccc1C(=O)Nc1cc(-c2ccc(F)c(F)c2)no1	USP17 block 33, USP30 block 44
COc1ccc2c(c1)c(=O)c(C(=O)c1ccc(Cl)cc1)cn2CC(=O)Nc1ccc(Cl)cc1	none
CC(NCC(=O)Nc1cc(S(=O)(=O)N2CCCCCC2)ccc1Cl)c1ccccc1 (centres undefined)	USP30 block 42.9
O=C1CC(c2ccccc2)CC2=C1C(c1c[nH]c3ccccc13)N(C(=O)C1CC1)c1ccccc1N2 (centres undefined)	none
O=C(Cn1c(=O)n(CC(=O)NC2CCCC2)c(=O)c2ccccc21)Nc1ccc(F)cc1	USP17 block 67, USP30 block 70, USP8 block 37
Cc1cc(C(F)(F)F)c2c(N)c(C(=O)Nc3cccc(C(F)(F)F)c3)sc2n1	none
O=C(Nc1ccc(NS(=O)(=O)c2cccc(C(=O)N3CCCc4ccccc43)c2)cc1)c1ccccc1	USP17 block 32
CCOc1ccc(CCNC(=O)c2cc(Nc3ccccc3C)nc3ccccc23)cc1OCC	USP17 block 58, USP30 block 56
O=C(Nc1ccc(F)cc1F)c1ccc(Cn2cncn2)cc1	none
O=C(Nc1ccc2[nH]ccc2c1)C1CCN(S(=O)(=O)c2ccccc2)CC1	USP30 block 45
O=c1[nH]cccc1NS(=O)(=O)c1ccc(F)cc1	USP17 block 86, USP8 block 93
Cc1ccc(-c2nc(-c3ccccc3)c(S(=O)(=O)CC(=O)Nc3ccc(C)c(C)c3)[nH]2)cc1	USP17 block 37
O=C(c1cccnc1)N1Cc2ccnn2CC(COc2cccnc2)C1 (centres undefined)	none
CCn1c(=O)cc(OCC(=O)NCc2ccc(Cl)cc2)c2ccccc21	none
COc1ccc(Cl)cc1C(=O)Nc1cc(C(F)(F)F)ccc1-n1cncn1	none
COc1cc(/C=C(/C(=O)O)c2ccc(-c3ccccc3)cc2)cc(OC)c1OC	USP17 block 38
COc1ccc(/C=C/C(=O)Nc2ccc(Cl)c(-c3nc4ncccc4o3)c2)cc1	USP8 block 58
COc1ccc(NC(=O)Cn2cc(C(=O)c3ccc(Cl)cc3)c(=O)c3cc(F)ccc32)cc1	USP17 block 31, USP10 inh 53, USP30 block 39
NS(=O)(=O)c1cccc(NC(=O)COc2ccc3c(c2)CCC3)c1	none
Cn1cc(S(=O)(=O)Nc2cnn(Cc3cccc(Cl)c3)c2)cn1	USP17 block 31.2, USP8 block 77.0
CSc1nc2ncn(CC(=O)Nc3cc(C)cc(C)c3)c(=O)c2s1	none
O=C(Cn1c(SCCOc2ccccc2)nc2ccccc21)NC1CC1	none
Cc1ccccc1N1C(=O)/C(=C\c2cccn2C)c2ccccc2C1=O	USP17 block 61
COc1ccccc1NC(=O)C1=C(C)Nc2nc(-c3ccc(N(C)C)cc3)nn2C1c1ccncc1 (centres undefined)	USP17 block 40.3, USP30 block 30.0
COc1ccc2[nH]c3c(c2c1)CCN1C(=O)CN(CCCc2ccccc2)C(=O)[C@]31C	none
CC1(C)CC(=O)C2=C(C1)Nc1ccccc1N(C(=O)Cc1ccccc1)C2c1ccc(Cl)cc1 (centres undefined)	USP17 block 49
O=C(c1ccn[nH]1)N1CCCC(c2nccnc2-c2cccc(F)c2)C1 (centres undefined)	none
COc1cc(O)c2c(O)c3c(cc2c1)CC(C)OC3=O (centres undefined)	USP17 block 75
COc1ccc(C2CC(c3ccc(OC)cc3)n3ncnc3N2C(=O)C2CC2)cc1 (centres undefined)	USP30 block 37
O=C(NCCc1ccc(Cl)cc1)c1cc(OCc2ccccc2)nc2ccccc12	none
CCOc1ncccc1C(=O)Nc1nc2c(s1)CN(CC)CC2	none
CC(C)NC(=O)N1CCOC2(CCCN(c3ccccn3)C2)C1 (centres undefined)	none
O=S(Cc1cc(Sc2ccccc2)nc(-c2ccccc2)n1)c1ccccc1 (centres undefined)	USP30 block 34
CCC(C)c1ccc(-c2csc(Cn3c(CN4CCN(C)CC4)nc4ccccc4c3=O)n2)cc1 (centres undefined)	USP17 block 58
CC(=O)/C=C/C1(O)C(C)=CC(=O)CC1(C)C (centres undefined)	USP30 block 32.7
FC(F)(F)c1cccc(CSc2ccc3nnc(-c4ccccn4)n3n2)c1	USP30 block 32.4
CC1Cc2ccccc2N1S(=O)(=O)c1cccc(C(=O)N2CCCc3ccccc32)c1 (centres undefined)	none
Cc1ccc(NC(=O)Cn2cc(C(=O)N3CCCC3)c(=O)c3ccc(C)nc32)c(C)c1	none
O=C(C1CCN(S(=O)(=O)c2cccc3cccnc23)CC1)N1CCC(Cc2ccccc2)CC1	none
O=C(NC1CC1)C1c2ccccc2C(=O)N(c2ccccc2)C12CCCCC2 (centres undefined)	none
CCC(C)c1ccc(NC(=O)CN(C=C2NC(=O)c3ccccc3N2)CC)cc1 (centres undefined)	none
COc1ccc(N2CCCn3c2nc2c3c(=O)n(Cc3ccccc3Cl)c(=O)n2C)cc1	none
